Data reported in PubChem BioAssay (NCATS).
Results filed as inconclusive are left out. The source made the active and inactive calls. Calls come from the whole dose curve; as a rule, active = well fitted inhibition curve with a large enough effect; inconclusive = small, poorly fitted or top-dose-only effect; inactive = flat fitted curve, though single readings scatter.

Key:
Test in all cases: qHTS profiling for inhibitors of Plasmodium falciparum proliferation (AID 504749); note: nearly all actives have a fitted effect of over 60% in size
Conditions in all cases: P. falciparum in erythrocytes, SYBR Green DNA, 72 h; series mostly up to 28.7 µM
CP260 = tested on: CP260
Summary of the method: (§1)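 Each compound contacts P. falciparum-infected red blood cells for 72 h at 37 C; lysis buffer (Tris, EDTA, saponin, Triton X, SYBR Green I) is added and fluorescence measured next morning; values normalized to controls.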

CP262 = tested on: CP262
Summary of the method: as §1

CP265 = tested on: CP265
Summary of the method: as §1

CP238 = tested on: CP238
Summary of the method: as §1

CP247 = tested on: CP247
Summary of the method: as §1

CP250 = tested on: CP250
Summary of the method: as §1

CP252 = tested on: CP252
Summary of the method: as §1

CP256 = tested on: CP256
Summary of the method: as §1

CP268 = tested on: CP268
Summary of the method: as §1

CP266 = tested on: CP266
Summary of the method: as §1

Measured: Potency
Potency is the fitted concentration of half-maximal effect.

c1ccc(C2CN3CCSC3=N2)cc1 (stereo not drawn)
inactive: CP262
active: CP260 10 µM | CP265 4.47 µM

CC(C)NC[C@H](O)COc1ccc(CC(N)=O)cc1
inactive: CP238 | CP247 | CP250 | CP252 | CP256 | CP260 | CP262 | CP265 | CP268

CCCCCCCCCCCCCCC[C@H](O)[C@H](N)CO
inactive: CP238 | CP247 | CP250 | CP252 | CP256 | CP260 | CP262 | CP265 | CP266 | CP268

CC(O)C(O)[C@H]1CNc2nc(N)[nH]c(=O)c2N1 (stereo partly drawn)
inactive: CP238 | CP247 | CP250 | CP252 | CP256 | CP260 | CP262 | CP265 | CP266 | CP268

CCCCCCCCCCCCCCCCCCOC[C@H](COP(=O)([O-])OCC[N+](C)(C)C)OC
inactive: CP238 | CP247 | CP250 | CP252 | CP256 | CP262 | CP265 | CP266 | CP268

CN1C2CCC1CC(OC(c1ccccc1)c1ccccc1)C2 (stereo not drawn)
inactive: CP238 | CP265
